Assay [1] has as its system DLD1. Description: cell viability (CellTiter-Glo) relative to plate median (fraction of plate median); higher = more viable cells. Conditions: 5 µM; treatment time 24 h; reporter: 7TFP. Put shortly: (§1)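 Cells were seeded in 384-well plates; these were colorectal cancer lines stably transduced with lentiviral 7TFP or TCF4/Wnt firefly luciferase reporters. After 24 h, library compounds went in at a final 5 µM, and exposure lasted 24 h. Parallel plates were then read for firefly luciferase or CellTiterGlo luminescence, each well normalised to its plate median, with two independent replicates averaged.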
Background: In ATP-based viability assays light output follows the ATP content of the culture.

The next assay concerns HCT116. Described as above. Conditions: 5 µM; treatment time 24 h; reporter: TCF4/Wnt. Put shortly: as §1
The test system of assay [2] is SW480. The assay is described as above. Conditions: 5 µM; treatment time 24 h; reporter: 7TFP. In short, it runs like this: as §1
Assay [3] concerns DLD1. Nature of the assay: TCF/Wnt firefly luciferase reporter signal relative to plate median (fraction of plate median); higher = higher Wnt reporter signal. Conditions: 5 µM; treatment time 24 h; reporter: 7TFP. Put shortly:
as §1

The test system of assay [4] is SW480. The description is as above. Conditions: 5 µM; treatment time 24 h; reporter: 7TFP. In short, it runs like this: as §1

± gives the standard deviation of the averaged measurements.

Consider `CCCCC(CC)CN1CN(CC(CC)CCCC)CC(C)(N)C1` (stereo not given), for which the cell viability worked out at 0.96 ± 0.071 in the assay with DLD1 [1], 0.988 ± 0.032 in the assay on HCT116 and 0.985 ± 0.0028 with SW480 [2]. The “TCF/Wnt firefly luciferase reporter signal” value in the assay with DLD1 [3] was 1.01 ± 0.048; in the assay with SW480 [4], 0.997 ± 0.018.

Consider `N#CN=C(NCCCCCCOc1ccc(Cl)cc1)Nc1ccncc1`, for which the cell viability in the assay with DLD1 [1] was 0.954 ± 0.021; in the assay with HCT116 it was 1.01 ± 0.03; in the assay on SW480 [2] it was 0.87 ± 0.046. For the same compound, the entries for the “TCF/Wnt firefly luciferase reporter signal” value in the assay with DLD1 [3] and with SW480 [4] were 1.15 ± 0.057 and 1.14 ± 0.21, respectively.

On to `Cc1ccc(S(=O)(=O)NC(=O)NN2CC3CCCC3C2)cc1` (stereo not given), for which the cell viability came out at 0.95 ± 0.063 in the assay on DLD1 [1], 0.999 ± 0.044 in the assay on HCT116 and 0.974 ± 0.052 in the assay on SW480 [2]. Besides, the “TCF/Wnt firefly luciferase reporter signal” value with DLD1 [3] stood at 1.07 ± 0.071; with SW480 [4], 0.9645 ± 0.0035.

On to `C/C=C(\C)C(=O)[C@@H](C)/C=C(\C)[C@H]1O[C@@](O)([C@@](O)(CC)C(=O)N[C@@H]2C(=O)N3NCCC[C@@H]3C(=O)N(O)[C@@H](C)C(=O)N(C)[C@H](C)C(=O)N3NCCC[C@H]3C(=O)N[C@H]([C@H](C)O)C(=O)O[C@H]2C(C)C)CC[C@@H]1C`, for which the cell viability with DLD1 [1] stood at 0.983 ± 0.053; with HCT116 it was 1.01 ± 0.17; in the assay with SW480 [2], 1.08. Also, the “TCF/Wnt firefly luciferase reporter signal” value with DLD1 [3] came to 1.01 ± 0.065; in the assay on SW480 [4] it was 1.06 ± 0.035.

With `CCOc1ccc2c(c1)C(C)=CC(C)(C)N2`, the cell viability worked out at 1 ± 0.071 with DLD1 [1], 0.91 ± 0.09 with HCT116 and 1.01 ± 0.035 in the assay on SW480 [2]. Also, the “TCF/Wnt firefly luciferase reporter signal” value with DLD1 [3] worked out at 0.775 ± 0.12; in the assay with SW480 [4] it was 0.899 ± 0.056.

`O=C(O[C@@H]1Cc2c(O)cc(O)cc2O[C@@H]1c1cc(O)c(=O)c2c(O)c(O)cc([C@H]3Oc4cc(O)cc(O)c4C[C@H]3O)c2c1)c1cc(O)c(O)c(O)c1`: the values for the cell viability with DLD1 [1], in the assay with HCT116 and in the assay on SW480 [2] were 1.04 ± 0.069, 1.15 ± 0.028 and 1.01 ± 0.021, respectively. For the same compound, the “TCF/Wnt firefly luciferase reporter signal” value with DLD1 [3] was 1.1 ± 0.057; in the assay on SW480 [4] it was 1.04 ± 0.05.

Regarding `OC[C@H]1O[C@@H](Oc2ccc(O)cc2)[C@H](O)[C@@H](O)[C@@H]1O`, the cell viability with DLD1 [1] was 0.965 ± 0.04; in the assay on HCT116, 0.989 ± 0.072; with SW480 [2], 0.936 ± 0.018. Besides, the “TCF/Wnt firefly luciferase reporter signal” value turned out to be 0.963 ± 0.095 with DLD1 [3] and 0.975 ± 0.033 in the assay with SW480 [4].

Take `CC[C@@H](CO)NCCN[C@@H](CC)CO`: the cell viability in the assay on DLD1 [1] is 0.963 ± 0.12; in the assay on HCT116, 1.03 ± 0.021; with SW480 [2], 1.02 ± 0.059. The “TCF/Wnt firefly luciferase reporter signal” value is 1.2 ± 0.05 with DLD1 [3] and 1.19 ± 0.035 in the assay with SW480 [4].

`CC(C)NCC(O)c1ccc2ccccc2c1` (stereo not given): the cell viability in the assay with DLD1 [1] turned out to be 0.986 ± 0.035; with HCT116 it was 1.01 ± 0.042; with SW480 [2], 0.977 ± 0.0042. Also, the “TCF/Wnt firefly luciferase reporter signal” value in the assay on DLD1 [3] turned out to be 0.962 ± 0.097; in the assay on SW480 [4] it was 1 ± 0.069.

Turning to `CC(=O)O[C@@H]1CC2C(C)(CC[C@H](O)C2(C)C)C2CC[C@]3(C)C(=CC(=O)O[C@H]3c3ccoc3)C21C` (stereo partly drawn) [3beta-HYDROXYDEOXODIHYDRODEOXYGEDUNIN], the cell viability turned out to be 1 ± 0.028 in the assay on DLD1 [1], 0.963 ± 0.081 in the assay with HCT116 and 1.02 ± 0.028 with SW480 [2]. Besides, the “TCF/Wnt firefly luciferase reporter signal” value with DLD1 [3] is 1.15 ± 0.12; in the assay on SW480 [4], 1.12 ± 0.014.

In the case of `CC(=O)O[C@@H]1CC2C(C)(C)[C@H](O)CC[C@]2(C)C2CC[C@@]3(C)[C@H](c4ccoc4)OC(=O)C4OC43[C@@]21C` (stereo partly drawn) [alpha-DIHYDROGEDUNOL], the figures for the cell viability in the assay with DLD1 [1], with HCT116 and with SW480 [2] were 1.03 ± 0.028, 1.01 ± 0.032 and 1.03, respectively. In addition, the “TCF/Wnt firefly luciferase reporter signal” value with DLD1 [3] was found to be 1.02 ± 0.18; with SW480 [4] it was 0.954 ± 0.025.

Consider `Cc1ccccc1C(OCCN(C)C)c1ccccc1` (stereo not given), for which the cell viability turned out to be 1.07 ± 0.13 in the assay with DLD1 [1], 0.894 ± 0.15 with HCT116 and 1.01 ± 0.039 in the assay with SW480 [2]. Moreover, the “TCF/Wnt firefly luciferase reporter signal” value with DLD1 [3] is 1.085 ± 0.0071; in the assay with SW480 [4], 1.12 ± 0.085.

Take `CCC1=C[C@@H]2CN(C1)Cc1c([nH]c3ccccc13)[C@@](C(=O)OC)(c1cc3c(cc1OC)N(C)[C@H]1[C@@](O)(C(=O)OC)[C@H](OC(C)=O)[C@]4(CC)C=CCN5CC[C@]31[C@@H]54)C2`: the cell viability was found to be 1 ± 0.11 in the assay with DLD1 [1], 0.544 ± 0.17 in the assay on HCT116 and 1.12 ± 0.11 with SW480 [2]. Further, the “TCF/Wnt firefly luciferase reporter signal” value in the assay with DLD1 [3] was 0.911 ± 0.13; in the assay on SW480 [4], 0.892 ± 0.12.

As to `CN(C)CCOC(c1ccc(Cl)cc1)c1ccccn1` (stereo not given), the cell viability in the assay with DLD1 [1] is 1.004 ± 0.0085; in the assay on HCT116 it was 0.977 ± 0.033; with SW480 [2], 0.916 ± 0.088. For the same compound, the “TCF/Wnt firefly luciferase reporter signal” value with DLD1 [3] came out at 0.888 ± 0.0057; with SW480 [4], 0.891 ± 0.12.

The record behind these values is the supplement of paper PMC6522484.
